# FadD28 binding – inhibitors of FadD28 bisubstrate probe binding, primary screen, biochemical, fluorescence polarization, single point; Mycobacterium tuberculosis FadD28 fatty-acid-AMP ligase; inhibition, % at 12.5 µM; 360,000 tested, 0.22% active; AID 588549, 2011; in the data active means inhibition above about 8.5%, passing the limit was not always enough
# Yp Topo-I inh – Yersinia pestis topoisomerase I inhibitors, primary screen, biochemical, cleavage product accumulation, plate reader, single point. DNA topoisomerase I (Yersinia pestis CO92). Y. pestis Topo-I cleavage product accumulation. activity, % at 10 µM. 360,000 tested, 0.064% active. AID 504884, 2011; in the data active means activity above about 50%, passing the limit was not always enough
# TcdB GH inh – TcdB glycohydrolase inhibitors, primary screen, biochemical, single point, plate reader; Toxin B (Clostridioides difficile), P18177; TcdB glycohydrolase enzymatic assay; inhibition, % at 9.99 µM; 350,000 tested, 0.24% active; AID 652162, 2013; in the data active means inhibition above about 10%
# BioA inh – M. tuberculosis BioA enzyme inhibitors, primary screen, biochemical, plate reader, single point, HTS; purified M. tuberculosis BioA enzyme; AID 602481, 2012; 7,8-diaminopelargonic acid synthase BioA (Mycobacterium tuberculosis); 360,000 tested, 0.096% active; inhibition, % at 9.99 µM; in the data active means inhibition above about 40%
# Starred values were filed as active, the others as inactive; · = no result given. An excerpt weighted towards active compounds, which were near 0.45% of everything screened.
SMILES,FadD28 binding,Yp Topo-I inh,TcdB GH inh,BioA inh
Cc1ccc(S(=O)(=O)NC(=O)Nc2cc(C)ccc2F)cc1,-2.7,5.5,·,0.1
C[C@@H]1CCCCO[C@H](CN(C)S(=O)(=O)c2ccc(Cl)cc2)[C@H](C)CN([C@@H](C)CO)C(=O)c2cc(NC(=O)Nc3ccc4c(c3)OCO4)ccc2O1,·,·,0.2,-1.1
Cc1noc(C)c1S(=O)(=O)Nc1ccc2c(c1)C(=O)N([C@H](C)CO)C[C@@H](C)[C@H](CN(C)C(=O)c1ccncc1)OCCCC[C@@H](C)O2,·,·,0.1,-0.8
Cc1cccc(CN2CCN(c3ncccn3)CC2)c1,0.5,0.0,13.1*,-0.3
CCc1nn(C(C)C(=O)N(C)Cc2ccccc2)c(=O)c2cc3occc3n12 (configuration not stated),0.6,-7.4,-0.7,-4.0
CC(=O)N(C)C[C@H]1Oc2cc(/C=C/c3ccccc3)ccc2S(=O)(=O)N([C@H](C)CO)C[C@H]1C,·,·,0.9,1.5
Cn1c(/C(C#N)=C/c2ccc(-c3ccc(S(N)(=O)=O)cc3)o2)nc2ccccc21,11.4*,-8.4,·,2.0
Cc1ccccc1C1CC(=O)Oc2cc(O)ccc21 (configuration not stated),13.1*,9.0,·,-6.2
Cc1ccc2c(Cl)c(C)c(N3CCCCC3)nc2n1,-0.8,50.3*,·,·
CCCCCCCCCCCCCCCC(O)C[N+](C)(C)CCO (configuration not stated),34.8*,-33.8,1.2,·
C[C@H](CO)N1C[C@H](C)[C@H](CN(C)CC2CCOCC2)Oc2ncc(C#Cc3ccncc3)cc2C1=O,·,·,-4.2,-2.5
CCCCCCCCCCCCCCCC[N+](C)(C)CC,18.8*,-15.7,2.2,23.4
Cc1onc(-c2ccccc2)c1C(=O)N(Cc1ccco1)Cc1cccs1,-3.8,41.7,16.2*,·
Cn1cccc1/C=C1/C(=O)NC(=S)N(Cc2ccc(F)cc2)C1=O,44.0*,-3.4,0.6,-1.6
CCC(=O)N1[C@@H]2c3ccc(-c4ccccc4)c(=O)n3C[C@@H]2[C@@H](CO)[C@@H]1C(=O)N1CCCCC1,·,·,0.1,-0.3
COc1cc2c(cc1OC)C1=NC(=O)CN1C(SCc1ccc(C)cc1)=N2,-4.0,82.1*,·,·
Cc1ccc(S(=O)(=O)Oc2ccccc2/C=N/Nc2ccc(C(=O)O)cc2)cc1,9.1*,3.2,2.6,-0.8
COC(=O)C[C@@H]1CC[C@H]2[C@@H](COc3ccc(NC(=O)c4ccc(F)cc4)cc3C(=O)N2C)O1,·,·,1.1,-1.8
CC(C)Cn1c(N2CCN(C(=O)c3cccs3)CC2)nc2ccccc21,-1.0,31.4,·,·
O=C1CC(=O)N(Cc2ccco2)C(=S)N1,29.0*,-8.3,·,-0.5
CN(C)C(=O)C[C@@H]1CC[C@H]2[C@@H](COc3ccc(NC(=O)C4CCC4)cc3C(=O)N2C)O1,·,·,-0.1,·
O=c1[nH]nc(-c2cc(-c3ccccc3)nc3ccccc23)o1,-4.8,1.1,15.6*,0.9
CSc1ccccc1NC(=O)C1=CC(c2ccc(C)cc2)=NS(=O)(=O)N1C,-0.9,8.7,29.1*,-1.7
NCC[C@@H]1CC[C@H](NS(=O)(=O)Cc2ccccc2)[C@@H](CO)O1,·,·,1.7,-3.5
CCCNC(=O)Nc1ccc2c(c1)OC[C@@H](C)N(Cc1ccccn1)C[C@@H](C)[C@@H](OC)CN(C)C2=O,·,·,1.6,-6.3
SMILES,FadD28 binding,Yp Topo-I inh,TcdB GH inh,BioA inh
CN(C)Cc1c(O)ccc2[nH]cnc12,-4.4,1.6,·,-1.9
C[C@H](O)C#Cc1ccc2c(c1)O[C@H](CN(C)C(=O)Nc1ccccc1)[C@H](C)CN([C@@H](C)CO)S2(=O)=O,·,·,0.5,5.7
C[C@@H]1CN([C@@H](C)CO)S(=O)(=O)c2ccc(-c3cccc(C#N)c3)cc2O[C@H]1CN(C)C(=O)c1cccnc1,·,·,-0.5,0.7
Cc1nn2cc(-c3cccc(Cl)c3)cnc2c1Br,0.8,10.0,10.4*,·
Nc1nc(CCOc2ccc(F)cc2)cs1,-1.6,0.8,11.1*,·
CC(Sc1nc(N)cc(=O)[nH]1)C(=O)NCC(=O)Nc1ccc(F)c(F)c1F (configuration not stated),-1.1,3.3,10.7*,-2.3

# Bioassay records as filed in PubChem.
